# The supplement of paper PMC10849652
# The full data set covers some 8,800 targets. This sample favours those with a hit. About 0.5% of all pairs of compound and target were hits. Values without a mark were called inactive.
# Assays:
# Assay in all cases: log2 fold change, soluble protein after heating vs DMSO (PISA); higher = thermal stabilisation; K562 lysate, 10 uM; active = over 0.2 and 3.5 SD of the protein, either way, in both replicates (recomputed)
# dasatinib = compound: Cc1nc(Nc2ncc(C(=O)Nc3c(C)cccc3Cl)s2)cc(N2CCN(CCO)CC2)n1 [dasatinib]
# Outline: (§1)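 Soluble protein was defined as the supernatant remaining after 21,000xg for 90 min, following pooling of heated aliquots and adjustment to 0.5% NP-40 at 4°C. Before that, crude K562 extract at 1 mg/mL protein in PBS pH 7.4 with 1 mM MgCl2 was treated with 10 μM compound for 30 min and heated for 3 min across 48°C-58°C. Quantification used TMTpro 16plex LC-MS/MS with channel sums equalised, and values are log-two fold changes in thermal stability relative to solvent controls from duplicates.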
# [1] = compound: Cn1cc(-c2ccc3c(c2)CCN3C(=O)Cc2cccc(C(F)(F)F)c2)c2c(N)ncnc21
# Outline: as §1
# quisinostat = compound: Cn1cc(CNCC2CCN(c3ncc(C(=O)NO)cn3)CC2)c2ccccc21 [quisinostat]
# Outline: as §1
# [2] = compound: NC(=O)Nc1cc(-c2cccc(F)c2)sc1C(=O)N[C@H]1CCCNC1
# Outline: as §1
# [3] = compound: NCC(=O)Nc1ccc(-n2nc(C(F)(F)F)cc2-c2ccc3c(ccc4ccccc43)c2)cc1
# Outline: as §1
# [4] = compound: O=C1NC(=O)C(c2cnc3ccccn23)=C1c1cn2c3c(cc(F)cc13)CN(C(=O)N1CCCCC1)CC2
# Outline: as §1
# entospletinib = compound: c1cn2cc(-c3ccc4cn[nH]c4c3)nc(Nc3ccc(N4CCOCC4)cc3)c2n1 [entospletinib]
# Outline: as §1
# [5] = compound: NC(=O)c1cnc(N[C@@H]2CCCC[C@@H]2N)nc1Nc1cccc(-n2nccn2)c1
# Outline: as §1
# nilotinib = compound: Cc1cn(-c2cc(NC(=O)c3ccc(C)c(Nc4nccc(-c5cccnc5)n4)c3)cc(C(F)(F)F)c2)cn1 [nilotinib]
# Outline: as §1
# [6] = compound: Cc1nc(Nc2n[nH]c3c2CN(C(=O)N[C@H](CN(C)C)c2ccccc2)C3(C)C)c2sccc2n1
# Outline: as §1
# [7] = compound: Cc1ncc(-c2ccnc(Nc3ccc(S(C)(=O)=O)cc3)n2)n1C(C)C
# Outline: as §1
# tipifarnib = compound: Cn1cncc1[C@@](N)(c1ccc(Cl)cc1)c1ccc2c(c1)c(-c1cccc(Cl)c1)cc(=O)n2C [tipifarnib]
# Outline: as §1
# [8] = compound: NC1(c2ccc(-c3nc4ccn5c(=O)[nH]nc5c4cc3-c3ccccc3)cc2)CCC1
# Outline: as §1
# silmitasertib = compound: O=C(O)c1ccc2c(c1)nc(Nc1cccc(Cl)c1)c1ccncc12 [silmitasertib]
# Outline: as §1
# vorinostat = compound: O=C(CCCCCCC(=O)Nc1ccccc1)NO [vorinostat]
# Outline: as §1
# UniProt P02774, sequence (P02774 whole entry, looked up): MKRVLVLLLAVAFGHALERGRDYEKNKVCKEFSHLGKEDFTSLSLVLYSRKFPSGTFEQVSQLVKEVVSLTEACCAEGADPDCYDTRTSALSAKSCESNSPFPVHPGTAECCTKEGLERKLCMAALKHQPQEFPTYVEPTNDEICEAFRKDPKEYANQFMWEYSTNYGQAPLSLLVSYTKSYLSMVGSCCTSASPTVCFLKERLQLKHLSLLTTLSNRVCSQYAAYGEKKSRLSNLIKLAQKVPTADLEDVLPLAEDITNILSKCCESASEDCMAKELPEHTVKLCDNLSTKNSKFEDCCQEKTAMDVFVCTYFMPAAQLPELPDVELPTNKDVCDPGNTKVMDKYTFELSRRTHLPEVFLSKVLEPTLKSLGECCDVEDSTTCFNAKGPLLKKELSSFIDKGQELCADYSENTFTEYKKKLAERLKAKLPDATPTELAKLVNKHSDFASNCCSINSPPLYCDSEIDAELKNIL
# UniProt Q9H790, sequence (Q9H790 whole entry, looked up): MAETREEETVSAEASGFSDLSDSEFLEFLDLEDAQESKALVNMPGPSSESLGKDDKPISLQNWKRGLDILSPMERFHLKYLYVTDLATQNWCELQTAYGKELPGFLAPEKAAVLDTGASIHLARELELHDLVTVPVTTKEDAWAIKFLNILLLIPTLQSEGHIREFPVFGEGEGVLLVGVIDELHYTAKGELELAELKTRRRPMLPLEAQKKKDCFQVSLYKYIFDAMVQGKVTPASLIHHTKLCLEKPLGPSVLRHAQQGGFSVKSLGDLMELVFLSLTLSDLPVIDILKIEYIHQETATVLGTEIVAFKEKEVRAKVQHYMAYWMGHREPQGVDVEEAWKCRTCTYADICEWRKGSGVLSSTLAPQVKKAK
# UniProt P28676, sequence (P28676 whole entry, looked up): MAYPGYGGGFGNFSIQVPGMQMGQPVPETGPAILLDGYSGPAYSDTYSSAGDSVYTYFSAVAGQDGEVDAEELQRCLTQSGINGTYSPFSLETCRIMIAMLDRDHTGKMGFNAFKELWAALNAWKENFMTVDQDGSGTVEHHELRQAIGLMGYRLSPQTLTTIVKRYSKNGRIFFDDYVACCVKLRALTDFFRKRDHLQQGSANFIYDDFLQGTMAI
# UniProt Q9Y2H6, sequence (Q9Y2H6 whole entry, looked up): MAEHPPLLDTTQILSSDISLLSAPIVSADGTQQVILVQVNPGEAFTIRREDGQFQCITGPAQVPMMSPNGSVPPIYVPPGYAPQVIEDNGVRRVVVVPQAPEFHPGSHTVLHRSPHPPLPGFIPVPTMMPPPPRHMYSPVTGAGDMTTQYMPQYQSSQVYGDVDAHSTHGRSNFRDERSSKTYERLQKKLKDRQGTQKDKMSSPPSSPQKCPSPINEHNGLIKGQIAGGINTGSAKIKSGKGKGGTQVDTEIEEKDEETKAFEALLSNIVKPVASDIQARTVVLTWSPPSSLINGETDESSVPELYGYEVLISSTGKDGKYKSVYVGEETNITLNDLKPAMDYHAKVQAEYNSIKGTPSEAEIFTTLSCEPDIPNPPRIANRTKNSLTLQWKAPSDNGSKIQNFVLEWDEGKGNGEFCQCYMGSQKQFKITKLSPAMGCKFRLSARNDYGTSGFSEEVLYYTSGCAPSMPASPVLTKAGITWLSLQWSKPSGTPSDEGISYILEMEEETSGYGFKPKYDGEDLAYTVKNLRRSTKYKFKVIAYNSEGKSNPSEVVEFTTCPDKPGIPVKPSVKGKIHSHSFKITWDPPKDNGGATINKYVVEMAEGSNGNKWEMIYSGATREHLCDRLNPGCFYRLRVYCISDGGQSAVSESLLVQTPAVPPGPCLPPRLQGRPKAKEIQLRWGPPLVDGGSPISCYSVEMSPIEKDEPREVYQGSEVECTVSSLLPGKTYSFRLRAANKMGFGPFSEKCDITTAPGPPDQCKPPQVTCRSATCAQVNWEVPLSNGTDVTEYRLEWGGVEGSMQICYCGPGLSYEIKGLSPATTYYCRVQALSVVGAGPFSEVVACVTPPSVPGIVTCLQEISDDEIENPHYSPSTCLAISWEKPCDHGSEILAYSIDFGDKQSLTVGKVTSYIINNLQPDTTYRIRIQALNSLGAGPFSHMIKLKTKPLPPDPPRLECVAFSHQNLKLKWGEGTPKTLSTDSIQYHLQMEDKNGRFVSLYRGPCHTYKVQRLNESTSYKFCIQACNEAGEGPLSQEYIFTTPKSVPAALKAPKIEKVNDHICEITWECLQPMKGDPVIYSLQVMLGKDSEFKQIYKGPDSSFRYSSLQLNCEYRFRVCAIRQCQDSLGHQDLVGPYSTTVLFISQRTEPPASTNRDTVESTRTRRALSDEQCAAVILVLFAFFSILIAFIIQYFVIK
# UniProt Q9UET6, sequence (Q9UET6 whole entry, looked up): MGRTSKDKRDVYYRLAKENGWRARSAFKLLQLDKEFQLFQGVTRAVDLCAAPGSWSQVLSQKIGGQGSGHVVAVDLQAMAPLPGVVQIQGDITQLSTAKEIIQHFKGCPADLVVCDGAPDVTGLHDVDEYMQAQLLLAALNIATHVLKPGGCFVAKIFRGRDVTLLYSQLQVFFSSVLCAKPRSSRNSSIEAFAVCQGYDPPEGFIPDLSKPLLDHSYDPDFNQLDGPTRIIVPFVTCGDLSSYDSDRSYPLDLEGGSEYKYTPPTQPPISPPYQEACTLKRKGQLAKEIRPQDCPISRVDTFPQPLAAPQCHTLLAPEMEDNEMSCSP
# UniProt P06241, sequence (P06241 whole entry, looked up): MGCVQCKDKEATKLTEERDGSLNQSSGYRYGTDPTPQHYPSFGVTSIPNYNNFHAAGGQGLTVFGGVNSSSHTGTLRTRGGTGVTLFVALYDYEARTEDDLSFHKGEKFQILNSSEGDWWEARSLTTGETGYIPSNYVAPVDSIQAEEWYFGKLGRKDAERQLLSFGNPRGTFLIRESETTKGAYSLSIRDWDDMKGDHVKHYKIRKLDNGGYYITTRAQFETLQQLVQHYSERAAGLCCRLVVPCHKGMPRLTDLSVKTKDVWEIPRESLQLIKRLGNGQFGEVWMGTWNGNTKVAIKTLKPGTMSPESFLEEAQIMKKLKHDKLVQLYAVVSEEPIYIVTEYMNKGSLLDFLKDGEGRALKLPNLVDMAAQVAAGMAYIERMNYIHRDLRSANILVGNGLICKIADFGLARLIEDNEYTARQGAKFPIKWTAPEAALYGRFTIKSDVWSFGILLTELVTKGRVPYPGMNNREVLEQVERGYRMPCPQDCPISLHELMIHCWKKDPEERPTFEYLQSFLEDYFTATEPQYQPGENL
# UniProt Q9NRW4, sequence (Q9NRW4 whole entry, looked up): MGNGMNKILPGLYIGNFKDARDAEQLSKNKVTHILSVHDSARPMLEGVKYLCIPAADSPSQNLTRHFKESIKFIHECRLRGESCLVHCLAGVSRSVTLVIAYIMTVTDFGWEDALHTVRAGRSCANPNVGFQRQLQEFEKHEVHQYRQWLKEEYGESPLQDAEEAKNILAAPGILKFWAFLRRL
# UniProt P35916, sequence (P35916 whole entry, looked up): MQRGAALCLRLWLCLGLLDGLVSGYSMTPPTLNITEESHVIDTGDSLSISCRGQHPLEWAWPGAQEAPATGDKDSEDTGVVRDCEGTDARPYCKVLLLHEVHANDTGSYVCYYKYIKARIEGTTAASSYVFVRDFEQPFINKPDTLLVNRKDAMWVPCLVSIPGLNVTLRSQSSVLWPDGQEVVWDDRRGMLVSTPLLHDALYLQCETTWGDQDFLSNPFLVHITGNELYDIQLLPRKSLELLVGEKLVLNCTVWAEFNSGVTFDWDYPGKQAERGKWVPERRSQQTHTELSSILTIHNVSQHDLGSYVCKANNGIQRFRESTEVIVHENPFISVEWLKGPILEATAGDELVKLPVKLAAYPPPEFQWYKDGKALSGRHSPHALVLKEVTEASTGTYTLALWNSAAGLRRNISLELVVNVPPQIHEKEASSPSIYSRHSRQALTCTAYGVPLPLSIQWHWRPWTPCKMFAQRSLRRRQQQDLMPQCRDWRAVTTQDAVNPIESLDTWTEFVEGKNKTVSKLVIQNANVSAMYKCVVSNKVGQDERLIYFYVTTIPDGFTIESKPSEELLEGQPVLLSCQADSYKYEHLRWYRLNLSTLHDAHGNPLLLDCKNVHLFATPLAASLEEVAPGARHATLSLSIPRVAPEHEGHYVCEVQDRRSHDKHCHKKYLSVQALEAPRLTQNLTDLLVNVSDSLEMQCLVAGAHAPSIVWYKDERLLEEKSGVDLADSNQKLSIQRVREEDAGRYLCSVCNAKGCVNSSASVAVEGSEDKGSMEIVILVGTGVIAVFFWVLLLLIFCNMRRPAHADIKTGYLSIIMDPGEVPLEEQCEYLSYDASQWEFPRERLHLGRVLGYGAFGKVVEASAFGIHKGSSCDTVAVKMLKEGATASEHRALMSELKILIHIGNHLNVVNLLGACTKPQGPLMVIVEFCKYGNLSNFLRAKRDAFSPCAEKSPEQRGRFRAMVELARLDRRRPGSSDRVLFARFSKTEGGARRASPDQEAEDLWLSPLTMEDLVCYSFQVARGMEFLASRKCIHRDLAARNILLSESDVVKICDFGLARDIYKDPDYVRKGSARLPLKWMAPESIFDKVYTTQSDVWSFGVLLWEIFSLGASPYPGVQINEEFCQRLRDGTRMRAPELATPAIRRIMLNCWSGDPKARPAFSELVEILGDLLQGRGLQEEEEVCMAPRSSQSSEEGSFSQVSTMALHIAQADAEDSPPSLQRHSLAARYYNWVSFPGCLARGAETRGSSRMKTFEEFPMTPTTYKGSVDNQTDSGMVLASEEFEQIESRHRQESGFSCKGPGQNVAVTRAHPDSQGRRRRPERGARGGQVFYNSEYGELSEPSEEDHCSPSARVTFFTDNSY
target,measurement,setting,value
GC isoform 3 (UniProt P02774),log2 fold change,dasatinib,0.044
same,log2 fold change,[1],-0.114
same,log2 fold change,quisinostat,0.175
same,log2 fold change,[2],-0.076
same,log2 fold change,[3],-0.058
same,log2 fold change,[4],0.076
same,log2 fold change,entospletinib,-0.053
FTSJ1 isoform 2 (UniProt Q9UET6),log2 fold change,[5],-0.019
same,log2 fold change,[3],-0.109
same,log2 fold change,entospletinib,0.047
EIF3I (UniProt Q5TFK1),log2 fold change,nilotinib,0.108
same,log2 fold change,[6],-0.239
same,log2 fold change,[7],-0.035
same,log2 fold change,tipifarnib,-0.511
same,log2 fold change,[5],0.387
ESRRB isoform 1 (UniProt O95718),log2 fold change,[8],0.182
same,log2 fold change,silmitasertib,0.087
EXO5 (UniProt Q9H790),log2 fold change,quisinostat,-0.082
same,log2 fold change,[2],-0.071
same,log2 fold change,[8],0.08
same,log2 fold change,vorinostat,0.043
same,log2 fold change,silmitasertib,-0.06
same,log2 fold change,[4],0.054
FYN (UniProt P06241),log2 fold change,dasatinib,0.02
same,log2 fold change,[1],0.004
same,log2 fold change,quisinostat,0.022
same,log2 fold change,[2],-0.029
same,log2 fold change,[5],-0.025
same,log2 fold change,[8],0.043
same,log2 fold change,[3],-0.047
same,log2 fold change,vorinostat,0.091
same,log2 fold change,silmitasertib,-0.001
same,log2 fold change,[4],-0.027
same,log2 fold change,entospletinib,0.156
DUSP22 isoform 2 (UniProt Q9NRW4),log2 fold change,nilotinib,-0.039
same,log2 fold change,[6],-0.073
same,log2 fold change,dasatinib,-0.022
same,log2 fold change,[7],0.064
same,log2 fold change,[1],-0.001
same,log2 fold change,tipifarnib,0.038
same,log2 fold change,[5],0.036
same,log2 fold change,[8],0.109
same,log2 fold change,[3],-0.025
same,log2 fold change,vorinostat,-0.102
same,log2 fold change,silmitasertib,0.002
FLT4 (UniProt P35916),log2 fold change,dasatinib,-0.202
same,log2 fold change,[1],0.013
same,log2 fold change,[5],0.162
same,log2 fold change,[8],0.106
same,log2 fold change,[3],-0.097
same,log2 fold change,vorinostat,-0.435 (active)
same,log2 fold change,silmitasertib,0.178
same,log2 fold change,entospletinib,0.054
FNDC3A (UniProt Q9Y2H6),log2 fold change,nilotinib,-0.057
same,log2 fold change,[6],-0.125
same,log2 fold change,[7],-0.293
same,log2 fold change,quisinostat,-0.247
same,log2 fold change,tipifarnib,-0.064
same,log2 fold change,[2],0.059
same,log2 fold change,[8],-0.03
same,log2 fold change,vorinostat,-0.018
same,log2 fold change,silmitasertib,-0.119
same,log2 fold change,[4],-0.146
GCA (UniProt P28676),log2 fold change,nilotinib,0.071
same,log2 fold change,[6],-0.11
same,log2 fold change,[7],0.096
same,log2 fold change,tipifarnib,-0.141
same,log2 fold change,[5],-0.118
same,log2 fold change,[8],-0.017
same,log2 fold change,vorinostat,1.36 (active)
same,log2 fold change,silmitasertib,-0.104
GART (UniProt C9JZG2),log2 fold change,nilotinib,-0.085
same,log2 fold change,[6],-0.033
same,log2 fold change,[7],0.042
same,log2 fold change,quisinostat,-0.373
same,log2 fold change,tipifarnib,-0.101
same,log2 fold change,[2],-0.02
same,log2 fold change,[5],0.139
same,log2 fold change,[4],-0.069
same,log2 fold change,entospletinib,0.037
